# Results from PubChem BioAssay AID651903 (Broad Institute, 2012).
# About 1,100 (5%) of roughly 22,000 compounds were called active. For the sample, actives were picked, then their nearest neighbours and some compounds at random. A number with no mark means an inactive call. Cut-off read from the data, not from the text of the source: active = activity score above about 55%; inconclusive = no clear call, values can overlap the other calls; inactive = below that.
# Assay: inhibitors of intracellular Trypanosoma cruzi, primary screen, cell-based, plate reader, single point, set 2 (AID 651903);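 note: parasites and compound incubated about four days before reading; 0% = median of neutral control wells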
# Conditions: intracellular Trypanosoma cruzi in host cells, at 5.01 µM, stronger effect = higher value
row,Structure (SMILES),activity score (inhibition)
1,C[C@@H]1CN([C@H](C)CO)C(=O)c2cc(NC(=O)Nc3ccc(C(F)(F)F)cc3)ccc2O[C@H]1CN(C)C(=O)Nc1ccccc1,4.44%
2,C[C@@H]1CN([C@H](C)CO)C(=O)c2cc(NC(=O)c3ccncc3)ccc2O[C@H]1CN(C)C(=O)Nc1ccc(C(F)(F)F)cc1,1.32%
3,Cc1noc(C)c1NC(=O)Nc1ccc2c(c1)CC(=O)N([C@@H](C)CO)C[C@H](C)[C@@H](CN(C)CC1CCCCC1)O2,4.18%
4,COc1ccc(CN(C)C[C@H]2Oc3c(NC(=O)c4ccncc4)cccc3C(=O)N([C@H](C)CO)C[C@@H]2C)cc1,80.9% (active)
5,C[C@@H]1CN([C@H](C)CO)C(=O)Cc2cc(NC(=O)Nc3ccc(F)cc3)ccc2O[C@@H]1CN(C)Cc1ccc2c(c1)OCO2,1.98%
6,C[C@H](CO)N1C[C@H](C)[C@@H](CN(C)S(=O)(=O)c2ccc(F)cc2)Oc2c(NC(=O)Nc3ccccc3)cccc2C1=O,14.1%
7,CNC[C@H]1Oc2ccc(NS(=O)(=O)c3ccc(F)cc3)cc2C(=O)N([C@@H](C)CO)C[C@@H]1C,-7.11%
8,COc1ccc(S(=O)(=O)Nc2ccc3c(c2)CC(=O)N([C@H](C)CO)C[C@@H](C)[C@@H](CN(C)S(=O)(=O)c2ccc(F)cc2)O3)cc1,60.4% (active)
9,C[C@@H]1CCCCO[C@@H](CN(C)C(=O)Nc2ccccc2)[C@@H](C)CN([C@H](C)CO)C(=O)c2cc(NC(=O)Nc3ccc(F)cc3)ccc2O1,7.86%
10,COc1ccc(CN(C)C[C@@H]2Oc3ccc(NC(=O)Nc4ccc(OC)cc4)cc3CC(=O)N([C@H](C)CO)C[C@H]2C)cc1,12%
11,CC(C)NC(=O)N(C)C[C@H]1Oc2ccc(NS(C)(=O)=O)cc2CC(=O)N([C@@H](C)CO)C[C@H]1C,-20.6%
12,C[C@H](CO)N1C[C@H](C)[C@@H](CN(C)S(C)(=O)=O)Oc2c(NC(=O)c3ccc(-c4nccs4)cc3)cccc2C1=O,-3.29%
13,Cc1ccc(S(=O)(=O)N(C)C[C@@H]2Oc3ccc(NC(=O)Cn4cnnn4)cc3CC(=O)N([C@H](C)CO)C[C@H]2C)cc1,9.72%
14,C[C@@H]1CN([C@@H](C)CO)C(=O)Cc2cc(NC(=O)C3CC3)ccc2O[C@@H]1CN(C)S(C)(=O)=O,-20.7%
15,C[C@H]1CN([C@@H](C)CO)C(=O)Cc2cc(NS(C)(=O)=O)ccc2O[C@@H]1CN(C)S(=O)(=O)c1ccc(Cl)cc1,2.12%
16,Cc1noc(C)c1NC(=O)Nc1ccc2c(c1)C(=O)N([C@H](C)CO)C[C@H](C)[C@@H](CN(C)S(=O)(=O)c1cn(C)cn1)O2,-7.25%
17,Cc1noc(C)c1S(=O)(=O)Nc1ccc2c(c1)C(=O)N([C@H](C)CO)C[C@H](C)[C@H](CN(C)S(=O)(=O)c1cn(C)cn1)OCCCC[C@@H](C)O2,-39.1%
18,Cc1ccc(S(=O)(=O)N(C)C[C@H]2Oc3ccc(NS(C)(=O)=O)cc3CC(=O)N([C@@H](C)CO)C[C@H]2C)cc1,5.47%

row,Structure (SMILES),activity score (inhibition)
1,C[C@@H]1CN([C@H](C)CO)C(=O)c2cccc(NC(=O)c3nc4ccccc4s3)c2O[C@H]1CN(C)S(=O)(=O)c1ccc(Cl)cc1,67.6% (active)
2,C[C@H]1CN([C@@H](C)CO)C(=O)Cc2cc(NC(=O)Cc3cn(C)c4ccccc34)ccc2O[C@@H]1CN(C)Cc1ccc(C(F)(F)F)cc1,65.6% (active)
3,C[C@H]1CN([C@@H](C)CO)C(=O)c2cccc(NC(=O)Nc3ccc(C(F)(F)F)cc3)c2O[C@H]1CN(C)S(=O)(=O)c1ccccc1,11.5%
4,C[C@@H]1CN([C@H](C)CO)C(=O)c2cccc(NC(=O)c3nc4ccccc4s3)c2O[C@H]1CN(C)Cc1ccccc1,32.1%
5,C[C@@H]1CN([C@@H](C)CO)C(=O)Cc2cc(NC(=O)Nc3ccccc3)ccc2O[C@@H]1CN(C)S(=O)(=O)c1ccc(F)cc1,5.25%
6,COc1ccc(S(=O)(=O)N(C)C[C@H]2Oc3ccc(NS(=O)(=O)c4ccc(C)cc4)cc3CC(=O)N([C@@H](C)CO)C[C@@H]2C)cc1,-20.8%
7,C[C@@H]1CN([C@@H](C)CO)C(=O)Cc2cc(NC(=O)C3CCCCC3)ccc2O[C@@H]1CN(C)Cc1ccc(-c2ccccc2)cc1,43.3%
8,C[C@@H]1CN([C@H](C)CO)C(=O)Cc2cc(NS(=O)(=O)c3ccc(F)cc3)ccc2O[C@@H]1CN(C)S(=O)(=O)c1ccc(F)cc1,47.1%
9,C[C@H]1CN([C@@H](C)CO)C(=O)c2cc(NC(=O)Nc3ccc4c(c3)OCO4)ccc2O[C@@H]1CN(C)Cc1ccc(Oc2ccccc2)cc1,70.1% (active)
10,Cc1cccc(CN(C)C[C@@H]2OCc3cn(nn3)CCCC(=O)N([C@@H](C)CO)C[C@H]2C)c1,-37.4%
11,Cc1ccc(S(=O)(=O)N(C)C[C@@H]2Oc3ccc(NC(=O)Cc4ccccc4)cc3CC(=O)N([C@H](C)CO)C[C@H]2C)cc1,4.53%
12,C[C@@H]1CN([C@@H](C)CO)C(=O)c2cc(NC(=O)c3ccncc3)ccc2O[C@@H]1CN(C)Cc1ccncc1,-7.68%
13,C[C@@H]1CN([C@H](C)CO)C(=O)Cc2cc(NC(=O)Nc3ccc(F)cc3)ccc2O[C@@H]1CN(C)C(=O)Nc1ccc2c(c1)OCO2,-18.5%
14,Cc1noc(C)c1S(=O)(=O)Nc1ccc2c(c1)C(=O)N([C@@H](C)CO)C[C@H](C)[C@H](CN(C)Cc1ccc(C(=O)Nc3ccccc3N)cc1)O2,74% (active)
15,C[C@@H]1CCCCO[C@H](CN(C)C(=O)c2ccccc2)[C@@H](C)CN([C@H](C)CO)C(=O)c2cc(NC(=O)c3ccccc3)ccc2O1,-16.9%
16,C[C@@H]1CN([C@@H](C)CO)C(=O)c2cccc(NC(=O)c3ccc(-c4nccs4)cc3)c2O[C@@H]1CN(C)Cc1ccncc1,20.7%
17,C[C@H](CO)N1C[C@H](C)[C@H](CN(C)S(=O)(=O)c2ccc(F)cc2)Oc2ncc(-c3ccc(F)cc3)cc2C1=O,30.4%
